Here are results for eleven compounds from ChEMBL document CHEMBL3988442, “University of Dundee, Small-Polar-MMV Screening Library” (2021).

For some of these results: Measured potencies and affinities stand elsewhere.

Common to all, as to parameters: scale not given: direction of the effect not stated beside the values
Experiment [1] has as its target Protein translocase subunit SecA (Escherichia coli (strain K12)) (UniProt P10408). Briefly: Assay to Identify E. coli SecA ATPase Inhibitors. The class given is functional. Conditions: 30 µM.
For experiment [2], the target named is T1, Ubiquitin-activating enzyme e1, putative (Leishmania donovani (strain BPK282A1)) (UniProt E9BSI1).
T1 sequence (whole entry): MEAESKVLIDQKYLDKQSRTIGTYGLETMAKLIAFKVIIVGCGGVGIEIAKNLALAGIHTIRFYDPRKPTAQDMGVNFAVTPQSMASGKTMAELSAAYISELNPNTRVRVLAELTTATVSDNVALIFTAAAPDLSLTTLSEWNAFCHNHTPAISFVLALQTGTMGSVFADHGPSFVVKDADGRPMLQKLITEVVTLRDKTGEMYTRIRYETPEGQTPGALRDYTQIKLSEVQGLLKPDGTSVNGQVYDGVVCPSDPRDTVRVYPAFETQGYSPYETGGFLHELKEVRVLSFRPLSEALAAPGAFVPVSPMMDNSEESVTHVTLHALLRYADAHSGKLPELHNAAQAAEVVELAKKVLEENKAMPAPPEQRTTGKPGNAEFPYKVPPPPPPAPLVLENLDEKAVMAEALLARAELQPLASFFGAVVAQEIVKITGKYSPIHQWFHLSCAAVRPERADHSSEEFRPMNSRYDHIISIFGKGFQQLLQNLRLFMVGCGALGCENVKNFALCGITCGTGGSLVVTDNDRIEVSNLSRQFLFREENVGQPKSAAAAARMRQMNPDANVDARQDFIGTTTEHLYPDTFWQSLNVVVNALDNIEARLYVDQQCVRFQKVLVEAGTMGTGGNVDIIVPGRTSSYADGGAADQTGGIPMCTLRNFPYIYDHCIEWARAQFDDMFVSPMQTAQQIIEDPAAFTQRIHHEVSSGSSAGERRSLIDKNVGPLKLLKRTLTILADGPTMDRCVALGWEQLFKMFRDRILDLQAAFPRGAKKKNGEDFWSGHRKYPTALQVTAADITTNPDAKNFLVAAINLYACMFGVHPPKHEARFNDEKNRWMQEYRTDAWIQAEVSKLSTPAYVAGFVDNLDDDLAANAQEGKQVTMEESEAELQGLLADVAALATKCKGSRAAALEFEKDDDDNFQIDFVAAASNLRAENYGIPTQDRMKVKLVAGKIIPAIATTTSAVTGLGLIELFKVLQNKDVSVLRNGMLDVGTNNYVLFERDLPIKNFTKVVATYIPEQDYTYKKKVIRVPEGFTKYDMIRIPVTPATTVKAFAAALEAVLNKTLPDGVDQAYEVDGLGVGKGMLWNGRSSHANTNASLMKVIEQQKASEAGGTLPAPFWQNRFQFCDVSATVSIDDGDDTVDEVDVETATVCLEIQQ
The experiment in a line: Leishmania donovani Ubiquitin Activating Enzyme (LdE1). Format: functional. Conditions: 30 µM.

The target in experiment [3] is AMP-activated protein kinase, AMPK (Homo sapiens) (UniProt P54646+O43741+P54619+Q9UGJ0+Q9Y478+Q13131+Q9UGI9). The experiment in a line: AMP-dependent Kinase enzyme assay. An in vitro enzyme assay that detects ADP turnover that is directly proportional to AMPK activity. This uses naive AMPK that is activated during the assay with MK-8722. The class given is functional. Conditions: 30 µM.

Experiment [4] addresses Sialic acid-binding Ig-like lectin 9 (Homo sapiens) (UniProt Q9Y336). The experiment in a line: Hs-Siglec9 ALPHAscreen SOP 20170721. Conditions: 10 µM. On the technique in general: Bead proximity is the source of the signal in Alpha formats.
The subject of experiment [5] is Trypanosoma cruzi. Briefly: Trypanosoma cruzi phosphomannomutase and mannose-1-phosphate guanylyltransferase assay. The class given is functional. As to conditions: 10 µM.
For experiment [6], the target named is T2, Arginase-2, mitochondrial (Homo sapiens) (UniProt P78540).
T2 sequence (whole entry): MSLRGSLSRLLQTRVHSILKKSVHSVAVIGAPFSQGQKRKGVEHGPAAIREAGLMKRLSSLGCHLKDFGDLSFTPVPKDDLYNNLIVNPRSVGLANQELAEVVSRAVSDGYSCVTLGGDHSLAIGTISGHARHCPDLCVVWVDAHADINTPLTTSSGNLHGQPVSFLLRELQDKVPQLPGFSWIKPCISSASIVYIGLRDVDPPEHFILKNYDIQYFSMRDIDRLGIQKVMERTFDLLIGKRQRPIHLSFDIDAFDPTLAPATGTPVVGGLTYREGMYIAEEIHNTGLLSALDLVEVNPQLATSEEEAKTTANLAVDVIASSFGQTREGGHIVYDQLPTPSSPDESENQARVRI
Briefly: in vitro enzyme assay to detect the production of urea directly proportional to the activity of Arginase II. Also: in the data most compounds retested in dose-response had high values. Format: functional. As to conditions: 33.3 µM.

Experiment [7] deals with T3, Proteasome subunit beta (Trypanosoma cruzi) (UniProt O96673).
T3 sequence (whole entry): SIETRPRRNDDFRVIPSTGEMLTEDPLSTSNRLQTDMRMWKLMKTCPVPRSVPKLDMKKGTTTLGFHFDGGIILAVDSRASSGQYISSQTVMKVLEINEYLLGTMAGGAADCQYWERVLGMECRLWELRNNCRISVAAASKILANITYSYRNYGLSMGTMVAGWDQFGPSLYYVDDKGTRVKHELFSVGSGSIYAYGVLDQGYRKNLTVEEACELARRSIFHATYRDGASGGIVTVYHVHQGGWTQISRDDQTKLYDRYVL
The experiment in a line: Trypanosoma cruzi proteasome chymotrypsin-like activity (TcProtChymo) assay. Also: in the data most compounds retested in dose-response had high values. Format: functional. As to conditions: 9.37 µM.

The species entered for experiment [8] is Homo sapiens. Briefly: To identify inhibition of the IFN signalling (Jak-Stat) pathway via expression of an eGFP reporter gene under the control of an IFN-stimulated response element (ISRE) containing MxA promoter. Format: functional. Conditions: 30 µM. Background: In a reporter assay the amount or activity of a reporter protein is the signal.
Experiment [9] concerns the target T4, Tyrosyl-tRNA synthetase, putative (Trypanosoma cruzi (strain CL Brener)) (UniProt Q4DSP6).
T4 sequence (whole entry): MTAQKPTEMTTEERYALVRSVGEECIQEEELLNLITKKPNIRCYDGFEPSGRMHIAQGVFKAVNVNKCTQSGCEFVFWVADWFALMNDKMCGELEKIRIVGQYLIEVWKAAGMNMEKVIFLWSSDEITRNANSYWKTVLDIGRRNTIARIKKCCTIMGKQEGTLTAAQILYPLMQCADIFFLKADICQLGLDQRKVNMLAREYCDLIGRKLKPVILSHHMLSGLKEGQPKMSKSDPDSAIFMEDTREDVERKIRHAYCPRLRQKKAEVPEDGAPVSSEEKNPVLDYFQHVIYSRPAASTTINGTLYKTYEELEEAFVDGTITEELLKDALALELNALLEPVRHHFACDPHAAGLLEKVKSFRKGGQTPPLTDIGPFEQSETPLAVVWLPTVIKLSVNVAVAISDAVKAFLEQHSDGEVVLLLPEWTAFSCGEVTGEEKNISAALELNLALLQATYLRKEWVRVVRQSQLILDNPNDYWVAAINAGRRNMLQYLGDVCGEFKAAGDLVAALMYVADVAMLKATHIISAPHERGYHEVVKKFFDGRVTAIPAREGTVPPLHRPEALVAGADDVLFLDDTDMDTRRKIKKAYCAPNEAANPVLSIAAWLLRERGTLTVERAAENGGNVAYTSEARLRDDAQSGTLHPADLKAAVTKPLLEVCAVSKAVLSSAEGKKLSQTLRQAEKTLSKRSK
The experiment in a line: Trypanosoma cruzi tyrosyl tRNA synthetase (TcYRS) _High Tyrosine SOP. Also: in the data most compounds retested in dose-response had high values. Format: functional. As to conditions: 30 µM.

Experiment [10] concerns the target T4, Tyrosyl-tRNA synthetase, putative (Trypanosoma cruzi (strain CL Brener)). The experiment in a line: Trypanosoma cruzi tyrosyl tRNA synthetase (TcYRS) SOP. Format: functional. Conditions: 30 µM.
Experiment [11] addresses Chromo domain-containing protein 1 (Saccharomyces cerevisiae (strain ATCC 204508 / S288c) (Baker's yeast)) (UniProt P32657). The experiment in a line: ScCHD-1 Enzyme Inhibition Assay. Also: in the data most compounds retested in dose-response had high values. The class given is functional. As to conditions: 30 µM.

Sialic acid-binding Ig-like lectin 9 (Homo sapiens), sequence (Q9Y336 whole entry): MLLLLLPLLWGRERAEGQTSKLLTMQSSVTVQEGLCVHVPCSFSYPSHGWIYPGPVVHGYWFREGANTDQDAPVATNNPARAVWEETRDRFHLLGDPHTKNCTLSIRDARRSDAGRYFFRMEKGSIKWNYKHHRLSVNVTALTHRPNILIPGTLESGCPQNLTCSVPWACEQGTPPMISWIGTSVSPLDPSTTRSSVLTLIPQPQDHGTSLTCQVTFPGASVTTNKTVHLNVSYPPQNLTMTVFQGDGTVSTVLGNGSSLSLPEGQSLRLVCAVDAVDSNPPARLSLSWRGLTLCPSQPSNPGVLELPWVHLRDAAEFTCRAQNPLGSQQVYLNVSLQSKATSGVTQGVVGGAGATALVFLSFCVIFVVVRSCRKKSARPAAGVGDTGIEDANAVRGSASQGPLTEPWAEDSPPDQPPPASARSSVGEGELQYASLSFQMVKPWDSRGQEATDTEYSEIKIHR
Chromo domain-containing protein 1 (Saccharomyces cerevisiae (strain ATCC 204508 / S288c) (Baker's yeast)), sequence (P32657 whole entry, the tested form may be a part): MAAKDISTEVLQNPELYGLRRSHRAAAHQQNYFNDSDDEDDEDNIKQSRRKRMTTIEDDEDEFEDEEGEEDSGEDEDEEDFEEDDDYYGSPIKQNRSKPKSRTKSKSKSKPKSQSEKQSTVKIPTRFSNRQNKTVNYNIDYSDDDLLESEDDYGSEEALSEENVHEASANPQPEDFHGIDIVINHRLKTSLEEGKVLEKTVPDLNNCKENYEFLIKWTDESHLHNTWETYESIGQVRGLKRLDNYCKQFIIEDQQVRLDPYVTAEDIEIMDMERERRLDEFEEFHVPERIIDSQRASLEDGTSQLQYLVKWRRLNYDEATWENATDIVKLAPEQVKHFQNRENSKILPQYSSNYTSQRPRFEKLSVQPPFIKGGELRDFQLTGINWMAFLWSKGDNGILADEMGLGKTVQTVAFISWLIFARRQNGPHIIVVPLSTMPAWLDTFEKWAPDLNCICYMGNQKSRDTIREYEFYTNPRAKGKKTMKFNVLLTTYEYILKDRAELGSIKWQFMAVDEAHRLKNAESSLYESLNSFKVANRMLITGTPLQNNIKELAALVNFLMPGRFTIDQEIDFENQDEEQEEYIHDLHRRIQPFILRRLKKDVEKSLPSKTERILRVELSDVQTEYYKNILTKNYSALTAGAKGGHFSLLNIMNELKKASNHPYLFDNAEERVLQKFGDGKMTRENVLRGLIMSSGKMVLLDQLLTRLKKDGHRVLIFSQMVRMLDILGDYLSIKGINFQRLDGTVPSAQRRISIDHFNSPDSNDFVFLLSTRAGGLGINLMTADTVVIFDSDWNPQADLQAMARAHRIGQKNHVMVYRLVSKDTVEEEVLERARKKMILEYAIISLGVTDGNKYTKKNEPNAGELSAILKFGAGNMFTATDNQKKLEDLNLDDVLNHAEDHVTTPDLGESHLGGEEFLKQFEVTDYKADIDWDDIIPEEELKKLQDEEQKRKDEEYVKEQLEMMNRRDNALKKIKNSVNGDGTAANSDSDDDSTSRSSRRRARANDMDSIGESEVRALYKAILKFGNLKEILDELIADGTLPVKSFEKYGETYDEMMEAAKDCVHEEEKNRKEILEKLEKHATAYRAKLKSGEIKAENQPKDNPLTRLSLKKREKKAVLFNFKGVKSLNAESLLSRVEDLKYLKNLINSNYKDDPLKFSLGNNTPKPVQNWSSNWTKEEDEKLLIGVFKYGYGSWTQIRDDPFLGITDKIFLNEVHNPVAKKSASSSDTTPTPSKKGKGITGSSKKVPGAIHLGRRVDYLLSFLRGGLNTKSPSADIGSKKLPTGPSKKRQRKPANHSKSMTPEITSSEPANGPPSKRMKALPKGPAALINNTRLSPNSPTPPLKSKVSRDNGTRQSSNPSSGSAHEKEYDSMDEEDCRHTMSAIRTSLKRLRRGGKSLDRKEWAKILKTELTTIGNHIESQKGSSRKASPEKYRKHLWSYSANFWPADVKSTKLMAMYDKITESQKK
Protein translocase subunit SecA (Escherichia coli (strain K12)), sequence (P10408 whole entry): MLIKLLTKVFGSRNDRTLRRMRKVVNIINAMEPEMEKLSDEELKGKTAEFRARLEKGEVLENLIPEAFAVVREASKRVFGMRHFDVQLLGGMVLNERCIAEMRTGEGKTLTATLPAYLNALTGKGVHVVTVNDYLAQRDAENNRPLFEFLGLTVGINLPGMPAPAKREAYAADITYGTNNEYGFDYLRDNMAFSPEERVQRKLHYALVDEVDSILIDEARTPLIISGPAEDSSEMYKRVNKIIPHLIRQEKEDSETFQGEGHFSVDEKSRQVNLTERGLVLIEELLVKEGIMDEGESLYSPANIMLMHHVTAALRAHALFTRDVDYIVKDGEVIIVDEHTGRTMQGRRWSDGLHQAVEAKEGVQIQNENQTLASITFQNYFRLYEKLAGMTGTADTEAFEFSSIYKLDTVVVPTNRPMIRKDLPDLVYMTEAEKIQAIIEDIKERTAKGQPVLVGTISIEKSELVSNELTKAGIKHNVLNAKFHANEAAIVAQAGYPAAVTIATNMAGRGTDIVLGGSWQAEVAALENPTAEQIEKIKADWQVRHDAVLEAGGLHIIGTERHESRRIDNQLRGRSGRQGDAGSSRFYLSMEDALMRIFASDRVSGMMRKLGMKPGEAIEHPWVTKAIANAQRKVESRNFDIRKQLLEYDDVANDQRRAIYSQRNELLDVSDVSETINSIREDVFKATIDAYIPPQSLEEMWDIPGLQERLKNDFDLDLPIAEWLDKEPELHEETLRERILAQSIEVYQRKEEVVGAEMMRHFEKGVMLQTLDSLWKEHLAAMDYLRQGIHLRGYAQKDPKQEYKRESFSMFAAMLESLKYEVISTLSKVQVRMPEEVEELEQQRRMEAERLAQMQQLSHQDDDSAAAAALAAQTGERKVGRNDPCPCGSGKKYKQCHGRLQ

As for `C[S+]([O-])c1nncn1CC(=O)c1cccc(Cl)c1` (stereo unspecified), the Percent Effect is -7.89% in [1]; 16.2% in experiment [2]; -4.48% in [3]; 23.3% in [4]; 6.16% in experiment [5]; 3.72% in experiment [6]. Moreover, the Percent Effect is 10.4% in experiment [7]; -1.98% in [8]; 5.38% in experiment [9]; 8.64% in [10]; -6.7% in [11].
In the case of `Cc1cccc(C(=O)NCc2ccc(S(N)(=O)=O)cc2)n1`, the Percent Effect is -5.17% in experiment [1]; 20.8% in experiment [2]; 1.31% in experiment [3]; -0.564% in experiment [4]; -0.187% in experiment [5]; 2.85% in experiment [6]. In addition, the Percent Effect in experiment [7] was 4.39%; in experiment [8], 8.2%; in experiment [9], 9.71%; in experiment [10] it was 24.4%; in experiment [11] it was -6.84%.
For `NC(=O)C1CCCN1Cc1cccc(NC(=O)c2ccsc2)c1` (stereo unspecified), the Percent Effect is -3.24% in [1]; 13.3% in [2]; 0.719% in experiment [3]; 13.7% in experiment [4]; 3.6% in [5]; 10.4% in [6]. The Percent Effect in experiment [7] was 20.2%; in experiment [8], 11.8%; in experiment [9], 10.4%; in experiment [10], 18.5%; in [11], -10.5%.
Turning to `CC(C)(C)c1nnc(CN2CCCC(c3cc(C(N)=O)[nH]n3)C2)o1` (stereo unspecified), the Percent Effect was -6.11% in experiment [1]; 10.8% in [2]; -2.58% in experiment [3]; -2.88% in [4]; -7.08% in experiment [5]; -10% in experiment [6]. For the same compound, the Percent Effect in experiment [7] was 3.78%; in experiment [8], 9%; in experiment [9], -2.46%; in [10] it was -1.24%; in [11], -5.5%.
Consider `COC(CNC(=O)N1CCC(n2cncn2)CC1)c1ccccc1` (stereo unspecified), for which the Percent Effect in [1] was -0.684%; in experiment [2], -3.8%; in experiment [3], 13.4%; in [4], 3.12%; in experiment [5], -1.13%; in experiment [6], 1.94%. Besides, the Percent Effect in [7] is 0.686%; in experiment [8], 0.165%; in experiment [9] it was 2.08%; in experiment [10], 2.53%; in [11], -14.3%.
With `O=C(c1cccs1)N1CCC(Cn2nc(-c3ccco3)ccc2=O)CC1`, the Percent Effect is 0.0559% in experiment [1]; 6.76% in [2]; 15.8% in experiment [3]; 0.867% in experiment [4]; -6.92% in experiment [5]; 3.02% in experiment [6]. The Percent Effect in [7] worked out at 26.8%; in experiment [8], 13.6%; in experiment [9], 10.8%; in experiment [10] it was 14.3%; in [11] it was 1.29%.
As for `COc1ccc(CCN2CCc3c(nc(C4CC4)n3C)C2)cc1`, the Percent Effect was -2.18% in experiment [1]; 18.2% in experiment [2]; -12.2% in experiment [3]; -0.11% in experiment [4]; -3.18% in [5]; 0.356% in experiment [6]. Besides, the Percent Effect in experiment [7] was 9.12%; in experiment [8] it was 18.2%; in [9] it was 6.8%; in experiment [10], 2.44%; in experiment [11] it was -7.4%.
Regarding `CC(C(=O)Nc1ccc(N2CCCC2)nc1)n1ccnc1` (stereo unspecified), the Percent Effect is -1.03% in [1]; 5.41% in experiment [2]; -13.4% in experiment [3]; 11.1% in experiment [4]; 0.0943% in experiment [5]; -8.82% in [6]. For the same compound, the Percent Effect was 8.65% in experiment [7]; 28.6% in [8]; 5.42% in experiment [9]; 16.1% in experiment [10]; -8.67% in experiment [11].
Turning to `CN(C(=O)Cc1ccc2c(c1)OCCO2)C1CCCC1`, the Percent Effect is 3.58% in experiment [1]; 10.5% in experiment [2]; 1.6% in experiment [3]; -8.7% in [4]; -3.8% in experiment [5]; -7.1% in experiment [6]. In addition, the Percent Effect in [7] is 3.55%; in [8], 14.1%; in [9], 3.19%; in [10] it was 10.4%; in experiment [11], -0.571%.
For `CC(NC(=O)C1=NN(C)C(=O)CC1)c1ccc(F)cc1F` (stereo unspecified), the Percent Effect in [1] is -1.15%; in [2], 16.4%; in [3], 16.9%; in experiment [4] it was 10.9%; in experiment [5], 4.11%; in experiment [6], -4.09%. The Percent Effect in experiment [7] was 20.4%; in [8], 14.5%; in [9], 5.38%; in [10], 15%; in experiment [11] it was -6.12%.
For `Cc1cccc(-c2[nH]ncc2CNCC2CCN(CC(C)O)CC2)c1` (stereo unspecified), the Percent Effect was -3.75% in [1]; 8.11% in [2]; -18.5% in experiment [3]; 11.6% in [4]; 1.42% in [5]; 0.401% in [6]. Moreover, the Percent Effect in experiment [7] is 3.96%; in experiment [8] it was 3.31%; in [9], 5.42%; in experiment [10], 18.5%; in experiment [11], -8.81%.
